Experimental data reported in ChEMBL document CHEMBL1157539, “Thousands of chemical starting points for antimalarial lead identification” (Nature, 2010).

How the values were obtained:
Format in all cases: functional
Plasmodium falciparum [1] = assay: GSK_TCMDC: Inhibition of Plasmodium falciparum 3D7 in whole red blood cells, using parasite LDH activity as an index of growth. Test compounds present at 2uM
Plasmodium falciparum [2] = assay: GSK_TCMDC: Inhibition of Plasmodium falciparum Dd2 in whole red blood cells, using parasite LDH activity as an index of growth. Test compounds present at 2uM
HepG2 = assay: GSK_TCMDC: Percent inhibition of human HepG2 cell line. Test compounds present at 10uM.

Structure (SMILES)	Inhibition (Plasmodium falciparum [1]) [%]	Inhibition (Plasmodium falciparum [2]) [%]	Inhibition (HepG2) [%]
CCOc1ccc2nc3cc([N+](=O)[O-])ccc3c(N)c2c1	99	100	67
CC(C)c1ccc(CN2CCC(CNC(=O)c3cc(-c4cccc(C(F)(F)F)c4)cs3)C2)cc1.O=C(O)C(F)(F)F (stereo not given)	99	60	36
O=C(NCc1cccs1)[C@H](Cc1ccccc1)Nc1ccnc(NCCc2ccccc2)n1.O=C(O)C(F)(F)F	85	59	0
Cl.O=c1cc(NCCCNCc2ccc(Cl)c(Cl)c2)[nH]c2cc(Cl)ccc12	95	51	1
O=C(NC1CC1)c1ccc(N2CCCC(COc3ccc4c(c3)CCCC4)C2)nc1 (stereo not given)	85	65	0
COc1ccc2nccc([C@@H](O)CN3CCC(NCc4nc5ccccc5s4)CC3)c2c1.O=C(O)C(=O)O	93	5	8
Fc1ccc2[nH]c(-c3ccc(-c4ccc(CNCCN5CCNCC5)cc4)s3)nc2c1.O=C(O)C(F)(F)F	96	2	24
Fc1ccc(Nc2ccnc3cc(I)ccc23)c(Cl)c1	95	24	35
CCCC(C)Nc1nc(C)cc(N[C@@H](Cc2ccccc2)C(=O)NCCc2ccccc2)n1.O=C(O)C(F)(F)F (stereo not given in full)	97	68	11
COc1cc2nc(N3CCC(CNC(=O)c4ccc(-c5ccc(C(=O)N(C)C)cc5)cc4)CC3)nc(N)c2cc1OC	100	89	20
